# Bioassay records from PubChem BioAssay.
# The list is not random: actives were taken first. Their share in the collection is about 1.5%.
# EBV gp42 inh – Epstein-Barr virus gp42 inhibitors, primary screen, biochemical, uHTS, fluorescence polarization | Glycoprotein 42 (Epstein-Barr virus (strain AG876)), Q1HVG2 | Fluorescence polarization binding assay, mP read-out | inhibition, % (tested at 21.74 µM) | 0.42% of 220,000 active | AID 1085, 2008; in the data active = inhibition above about 50%
# GLD-1 RNA inh – GLD-1/TGE RNA complex disruptors, primary screen, biochemical, fluorescence polarization; Female germline-specific tumor suppressor gld-1 (Caenorhabditis elegans), Q17339; inhibition, % at 5.96 µM; purified GLD-1 + fluorescein TGE RNA; 0.44% of 320,000 active;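 active = percent inhibition above a per-plate cutoff, the plate mean of test compounds plus 3 SD, cut at about 30% in these data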;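 also: 0% = DMSO wells with GLD-1 and probe and 100% = wells lacking GLD-1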
# E coli Lon inh – inhibitors of E. coli Lon protease, primary screen, biochemical, fluorescence polarization | P0A9M0 | purified E. coli Lon protease | inhibition, % at 7.94 µM | 0.42% of 360,000 active | AID 602123, 2011; in the data active = inhibition above about 13%, passing the limit was not always enough;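 also: 0% = enzyme with probe and DMSO and 100% = no enzyme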
# LANA DNA inh – inhibitors of KSHV C-LANA binding to DNA, primary screen, biochemical, fluorescence polarization, FAM-LBS DNA, MBP-C-LANA, single point; 0.078% of 340,000 active; Kaposi's sarcoma herpesvirus LANA C-terminal domain (residues 932-1162) DNA binding; inhibition, % at 9 µM; AID 504423, 2011;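 active = highest replicate inhibition at or above 60% at 9 µM, even if other replicates fall short; inactive = all replicates below 60% inhibition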;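 also: 0% = neutral control wells and 100% = 4 µM acridine orange control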
# LANA-H2B inh – blockers of LANA interaction with H2A/H2B – biochemical, FP readout, HTS, primary screen; cell-free LANA-H2A/H2B peptide, fluorescence polarization; 0.6% of 320,000 active; inhibition, % (test concentration not listed); in the data active = inhibition mostly above about 10%, no sharp cut-off; inactive = mostly below about 6.7%
# Keap1-Nrf2 PPI – Keap1-Nrf2 protein-protein interaction inhibitors, primary screen, biochemical, fluorescence polarization, single point. Keap1 Kelch-Nrf2 peptide fluorescence polarization, 1536-well. AID 504523, 2011. Kelch-like ECH-associated protein 1 (Homo sapiens), Q14145. inhibition, % at 9.4 µM. 0.15% of 340,000 active; in the data active = inhibition above about 12%;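 also: human Keap1 Kelch domain with fluorescein labeled Nrf2 9mer peptide probe; 0% = neutral control wells and 100% = peptide positive control; higher means more block of Keap1 binding to Nrf2 peptide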
# Target sequence (Q14145 whole entry, looked up, the tested form may be a part): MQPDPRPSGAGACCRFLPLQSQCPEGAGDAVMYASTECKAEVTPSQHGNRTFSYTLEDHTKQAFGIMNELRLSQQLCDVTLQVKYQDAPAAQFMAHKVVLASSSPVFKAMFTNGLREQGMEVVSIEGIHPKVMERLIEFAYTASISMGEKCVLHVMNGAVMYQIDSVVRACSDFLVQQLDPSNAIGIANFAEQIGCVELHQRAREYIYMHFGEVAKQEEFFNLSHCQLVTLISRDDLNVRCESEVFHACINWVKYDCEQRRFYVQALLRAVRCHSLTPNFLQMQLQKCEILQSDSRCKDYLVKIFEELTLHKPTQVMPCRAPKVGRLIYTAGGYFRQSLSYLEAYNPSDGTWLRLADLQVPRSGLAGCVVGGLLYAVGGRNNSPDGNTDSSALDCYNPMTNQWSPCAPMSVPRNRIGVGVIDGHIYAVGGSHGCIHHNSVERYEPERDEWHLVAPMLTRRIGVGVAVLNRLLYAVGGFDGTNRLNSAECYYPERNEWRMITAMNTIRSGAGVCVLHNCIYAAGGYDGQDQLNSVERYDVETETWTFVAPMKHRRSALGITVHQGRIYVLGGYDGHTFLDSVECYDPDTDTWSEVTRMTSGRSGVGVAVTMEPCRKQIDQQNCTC
# E coli Lon conf – E. coli Lon protease inhibitor retest, confirmation, biochemical, fluorescence polarization | shares compounds with E coli Lon inh | purified E. coli Lon | inhibition, % at 7.94 µM | 31% of 1,400 active | AID 602230, 2012; in the data active = inhibition above about 16%;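 also: 0% = enzyme with probe and DMSO and 100% = no enzyme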
# * hit, by the source's call; x = no result shown; + = active, no number.
SMILES,EBV gp42 inh,GLD-1 RNA inh,E coli Lon inh,LANA DNA inh,LANA-H2B inh,Keap1-Nrf2 PPI,E coli Lon conf
CC1(C)CC(=O)C(C=Nc2cccnc2/N=C/C2=C(O)CC(C)(C)CC2=O)=C(O)C1,6,118*,52*,1,7,-6,-3
CCCCOc1cccc(C(=O)NC(=S)Nc2cccnc2)c1,-13,-5,19*,0,-1,-2,-46
CCCCCCc1cc2cc(S(=O)(=O)c3ccc(F)c(Cl)c3)c(=O)oc2cc1O,-8,97*,84*,4,x,-1,-51
CCc1ccc(OCC(=O)NC2CCCCC2)c(Br)c1,x,-3,36*,1,-23,5,16*
Cc1cc(Br)cn2c(Cc3ccsc3)c(C3CCCCC3)nc12,x,x,50*,x,x,x,53*
CC(=O)c1c(C)[nH]c(C(=O)CSc2nnc(-c3ccccc3)n2Cc2ccc3c(c2)OCO3)c1C,-9,-4,18*,-2,4,3,4
COc1cc2nc(CSc3ncn[nH]3)[nH]c(=O)c2cc1OC,-5,6,-4,1,2,0,x
CC(=O)NC(c1ccc(F)c(F)c1)c1nc(-c2ccccc2C)cs1 (stereo unspecified),x,x,-1,x,x,x,x
O=C(Nc1ccccc1Cl)c1cc(C2CCCN(S(=O)(=O)c3cccs3)C2)on1 (stereo unspecified),x,x,4,x,x,x,x
CC(C)(C)NC(=O)c1ccc(C(=O)NC(C)(C)C)cc1,-13,x,x,x,x,x,x
O=C(O)CN1C(=O)c2ccc(C(=O)c3ccccc3)cc2C1=O,x,7,27*,-2,1,-5,-3
CCN1CCN(C(CNS(=O)(=O)c2ccccc2)c2cccnc2)CC1 (stereo unspecified),x,7,19*,-1,-2,-6,-6
CCOC(=O)c1[nH]c(C)c(C(=O)OCC(=O)N2CCc3ccccc32)c1C,-26,-3,139*,0,2,1,-13
COCCNC(=O)NC(=O)CN1CCCc2ccccc21,5,-5,48*,4,16*,0,6
CCOC(=O)[C@]12CCCC=C1N(Cc1ccco1)C(=O)[C@H](CC(=O)NCc1ccccc1)C2,x,x,10,x,x,x,x
O=C(COC(=O)C1=Cc2ccccc2OC1)NCc1ccc(F)cc1,x,x,31*,9,x,-4,9
CCOc1ccc(OCCC(=O)OCC(=O)N2CCN(S(=O)(=O)c3ccc(C)cc3C)CC2)cc1,x,x,20*,1,x,-4,3
CCCCN(C=O)c1c(CC)nc2c(OCC(=O)c3ccc(F)cc3)cccn12,x,x,-5,x,x,x,x
Brc1ccc(-c2nnc3n2-c2ccccc2CC3)cc1,-8,5,-4,0,-4,0,x
COC(=O)c1ccc(NC(=O)C(=O)NCC2CCCO2)cc1 (stereo unspecified),-22,7,-1,1,3,0,x
CC1CCN(C(=O)C2CCC(CNS(=O)(=O)c3ccc4c(c3)C(C)(C)C(=O)N4C)CC2)CC1 (stereo unspecified),x,x,-8,x,x,x,x
Cc1[nH]nc(SCC(=O)NCc2ccccc2)c1[N+](=O)[O-],-14,-7,-4,-1,x,-2,x
O=C(Nc1c(-c2ccccc2)[nH][nH]c1=O)c1cccc(C(F)(F)F)c1,x,x,-1,x,x,x,x
c1cc2c3c(cccc3c1)C(N1CCCCC1)=N2,27,30,27*,3,-1,3,52*
COc1ccc2c3c(cccc13)C(=O)CC2,x,x,+,163*,+,164*,+
SMILES,EBV gp42 inh,GLD-1 RNA inh,E coli Lon inh,LANA DNA inh,LANA-H2B inh,Keap1-Nrf2 PPI,E coli Lon conf
Cc1ccc(NC(=O)C(=O)Nc2ccc(C)cn2)nc1,-11,-2,6,-1,0,-5,x
Cc1cc(NC(=O)c2ccco2)ncc1NC(=O)CCc1ccccc1,15,4,4,-1,-1,0,x
Cc1[nH]c2ccccc2c1/C=N\NC(=O)c1ccco1,x,x,159*,-2,3,-1,-2
O=C(Nc1cccc([N+](=O)[O-])c1)Nc1ccc2c(c1)OCCO2,3,0,12,-1,2,-3,x
O=c1c(-c2ccc(Cl)cc2)c[nH]n1-c1ccccc1,x,-4,18*,0,-2,-2,0
O=C(CSc1nc2ccccc2nc1N1CCCCC1)N1CCN(c2ccccc2)CC1,x,5,-8,0,-2,-3,x
CC(C)c1ccc(/C=c2\sc3nc(-c4ccncc4)nn3c2=O)cc1,-20,9,6,-1,-5,-2,x
CCC(=O)c1ccc(OCC(=O)OCc2csc(CC(=O)Nc3ccccc3C)n2)cc1,x,x,-9,x,x,x,x
CC(=O)O[C@@H]1[C@H](OC(=O)CC(C)C)c2c(ccc3ccc(=O)oc23)OC1(C)C,-11,3,113*,1,0,3,-6
Cc1c(C=O)c2ccccn2c1C(=O)c1ccccc1Cl,x,-5,1,-3,-2,-4,x
COc1ccc(-c2ccc(N3C(c4ccsc4)=Cc4ccc(F)cc4C3c3c[nH]c4ccccc34)cc2)cc1 (stereo unspecified),x,x,6,x,x,x,x
Cc1ccc(C(NC(=O)C2CCN(CCOc3ccccc3)CC2)c2ccccn2)cc1 (stereo unspecified),x,x,15*,x,x,x,-3
CC1C(=O)N(Cc2cn(CCC3OCCCO3)nn2)CCS(=O)(=O)N1Cc1ccc(-c2ccc(Cl)cc2)cc1 (stereo unspecified),x,x,13*,x,x,x,24*
CNC(=O)C1Cc2c(-c3ccc(Cl)cc3)ccnc2O1 (stereo unspecified),x,x,-3,x,x,x,x
O=C(NC1CCC1)C1CCC(=O)N(Cc2ccccc2F)C1 (stereo unspecified),x,-6,-2,-1,-3,-6,x
Cc1ccc([C@H]2C[C@@H](O)[C@H](n3cc(C4CC4)nn3)CN2CC2CCCCC2)cc1,x,x,6,x,x,x,x
